The source of these data is PubChem BioAssay AID449762 (Southern Research Specialized Biocontainment Screening …, 2010).

Screen size: about 330,000 compounds; about 1,900 (0.58%) were called active. About 4% were inconclusive and are not listed. Only a sample is shown. Entries with a potency or affinity are not part of this list. Unmarked numbers belong to inactive results. Cut-off read from the data, not from the text of the source: inconclusive = inhibition above about 70% without an active follow-up result; inactive = below that.

A short description of the assay: M. tuberculosis growth inhibition, HTS (AID 449762).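 Note: bacterial growth assessed after seven days of incubation.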 The note with it: M. tuberculosis H37Rv growth inhibition, 7H9 media; at 25 µM; active compounds read high.
By inhibition is commonly meant the relative decrease from the control value, in per cent. In the case of `O=C(CN(C(=O)CNC(=O)c1cccs1)c1ccc(F)cc1)NC1CCCC1`, the inhibition was -5.64%.

In the case of `Cc1ccc(C(=O)Nc2cnc3sc(C)nn3c2=O)cc1`, the inhibition was -8.53%.

Take `CC1=C(C(=O)OCC2CCCO2)C(c2ccc(C)cc2)C2=C(CCCC2=O)N1` (centres undefined): the inhibition is -4.69%. Consider `COc1ccc(C2COc3cc(O)ccc3C2)c(OC)c1O` (centres undefined), for which the inhibition was -7.8%.

Turning to `CCCSc1nnc(CSc2nc3nc(C)cc(C)n3n2)o1`, the inhibition is 6.82%. For `CCCCSc1nnc(CSc2nc3nc(C)cc(C)n3n2)o1`, the inhibition was -4.57%. The value for `CC1Cn2c(nc3sc4c(c3c2=O)CCC4)N1CCO` (centres undefined) was 3.69%; that for `Cc1ccc(C(=O)N2CCN(c3ccc(C(F)(F)F)cn3)CC2)cc1` was -8.18%; that for `O=C(c1ccccn1)N1CCN(c2ccc(C(F)(F)F)cn2)CC1` was -9.2%. For the compound `CS(=O)(=O)N(CC(=O)Nc1ccc(C(N)=O)cc1)C1CCCCC1`, the inhibition was 0.92%. For `CN(CC(=O)Nc1cccc(F)c1)C(=O)CCN1C(=O)C2CC=CCC2C1=O` (centres undefined), the inhibition is -7.97%. The same measure for `Cc1ccc(C(=O)N2CCC3(CC2)NCCc2[nH]cnc23)cc1`: 0.45%; for `CCOC(=O)c1c(-c2ccccc2)c2cc(OC)ccc2n1CCCN(C)C`: 47.1%.

Turning to `Cn1c(=O)c(C(=O)NNC(=O)c2ccccc2Br)c(O)c2ccccc21`, the inhibition is 45.1%.

For the compound `Cn1c(=O)c(C(=O)NNC(=O)c2ccccc2Cl)c(O)c2ccccc21`, the inhibition is 53.6%. As to `Cc1ccc(C(=O)N/C(=C\c2cccnc2)c2nc3ccccc3[nH]2)cc1`, the inhibition is -7.38%.

On to `Cc1ccc(C(=O)N/C(=C\c2cccs2)c2nc3ccccc3[nH]2)cc1`, for which the inhibition was -6.82%. Consider `CC(C)[C@@]1(c2ccc(Cl)cc2)ON(c2ccccc2C(F)(F)F)C1=O`, for which the inhibition is -3.69%.

With `CCn1c(C)c(C)c2cc(C(=O)NCCCN3CCCC3)ccc21`, the inhibition is -0.8%. For `O=C(NC(=S)Nc1nc2c(s1)CCCC2)c1ccccc1`, the inhibition is 2.45%. The value for `O=C(Nc1nc2c(s1)CCCC2)Oc1ccccc1` was -2.24%; that for `O=C(COc1ccc([N+](=O)[O-])cc1)N/N=C/c1cc([N+](=O)[O-])ccc1N1CCOCC1` was 3.18%.

Consider `CCC(C)NC(=O)CNC(=S)N(Cc1ccccc1)Cc1cccnc1` (centres undefined), for which the inhibition was -7.33%. As for `Cc1ccc(NCC(O)C(O)C(O)CO)cc1C` (centres undefined), the inhibition is -7.11%. `Cc1cc(NC(=O)CCC(=O)N(c2ccccc2)C(C(=O)NC2CCCC2)c2ccccc2C)no1` (centres undefined): the inhibition was 0.1%. On to `COc1ccc(N(C(=O)/C=C/C(=O)Nc2cc(C)on2)C(C(=O)NC2CCCC2)c2ccccc2C)cc1` (centres undefined), for which the inhibition was 40%. For the compound `CCCCCn1c(CCC(=O)Oc2ccccc2OC)nc2c1c(=O)[nH]c(=O)n2CCCC`, the inhibition was 4.88%. Regarding `COc1ccccc1CNC(=O)COC(=O)c1ccccc1SCC(=O)N1CCCC1`, the inhibition is 1.81%. The value for `COc1ccccc1OCC(=O)N(Cc1nnc(-c2ccccc2Cl)o1)C1CC1` was 0.28%; that for `COCCN(Cc1ccccc1)P(=O)(O)c1ccccc1OCC(=O)O` was -0.51%; that for `C/C(O)=C/c1nc2ccccc2[nH]c1=O` was 3.14%. The same measure for `Cc1ccc2oc(=O)c(/C=C(\O)c3ccccc3)nc2c1`: -2.76%; for `CC(=O)Nc1ccc(NC(=O)C(C)Oc2ccc(C)nc2[N+](=O)[O-])cc1` (centres undefined): 6.29%; for `CCN(CCn1cccn1)C(=O)c1cc(COc2cccc3cccnc23)on1`: -3.82%.

Regarding `CC(C)(C)c1ccc(C(=O)N2CCN(CCNC(=O)C(=O)NCc3ccccc3)CC2)cc1`, the inhibition was -0.83%. For the compound `Cc1ccc(C(=O)N2CCN(CCNC(=O)C(=O)NCc3ccc(Cl)cc3)CC2)cc1`, the inhibition was 4.33%. The value for `O=C(Nc1ccccc1)N(CCCN1CCOCC1)Cc1ccccc1F` was -5.07%. Consider `CCOC(=O)N1CCC2(CC1)CC(=O)c1c(ccc3oc(C(=O)O)c(C)c13)O2`, for which the inhibition is -2.67%. The value for `c1ccc2c(c1)CC(N1CCCCC1)c1ccccc1S2` (centres undefined) was 0.42%; that for `COc1ccc2c(c1)CC(N1CCN(C)CC1)c1cc(OC)ccc1S2` (centres undefined) was 9.95%. Consider `O=C(Nc1cc([N+](=O)[O-])ccc1C(=O)NCCN1CCOCC1)c1ccccc1`, for which the inhibition is 5.18%. On to `COCCn1c(SCc2nnc(-c3ccc(OC)c(OC)c3)o2)nnc1-c1ccncc1`, for which the inhibition was 5.88%. `Cc1ccc(-c2nnc(NCc3nc4ccccc4[nH]3)c3ccccc23)cc1S(=O)(=O)N(C)C`: the inhibition was -2.52%.

For `Cn1c(-c2sc3cc(C(F)(F)F)cnc3c2-c2ccccn2)n[nH]c1=S`, the inhibition is -2.76%. For `O=C(OCC(=O)N1CCCCCC1)c1ccccc1Br`, the inhibition was 4.05%.

On to `O=C(OCC(=O)N1CCCC1)c1ccccc1O`, for which the inhibition was 3.14%. With `CC1CN(C(=O)COC(=O)c2ccc(F)cc2Cl)CC(C)O1` (centres undefined), the inhibition is 6.83%.

`CC12CCC(C(=O)NCCCN3CCOCC3)(C(Br)C1=O)C2(C)C` (centres undefined): the inhibition was -0.09%.

Take `Cc1cc(Cc2c(O)[nH]c(=S)[nH]c2=O)ccc1OC(C)C`: the inhibition is -6.7%. With `COC(=O)C1(CC2CC(c3ccccc3)=NO2)CCN(C(=O)OC(C)(C)C)CC1` (centres undefined), the inhibition was 3.82%.

Regarding `Cc1cc(Cl)ccc1OCCCC(N)=O`, the inhibition was -4.53%. The value for `Cc1cc(Cl)ccc1OCCCC(=O)NN` was 13.1%; that for `CCc1ccc(/C=C2/SC(=S)N(CCC(=O)NCCCN3CCOCC3)C2=O)cc1` was -8.2%. In the case of `CC(C)(C)C(=O)N1CCN(c2ccc(NC(=O)c3ccco3)cc2)CC1`, the inhibition was 2.75%. The same measure for `CN1CCN(c2ccc(NC(=O)c3ccc(-c4cccc([N+](=O)[O-])c4)o3)cc2)CC1`: 0.14%; for `COCCN1CCN(C(=O)c2cc(COc3cc(C)ccc3C)on2)CC1`: -2.97%. Regarding `Cc1cnc(NC(=O)C2CCC(C(C)(C)C)CC2)s1` (centres undefined), the inhibition is -5.46%. With `Cc1cnc(NC(=O)CC2CCCC2)s1`, the inhibition is 1.33%. The value for `Cc1cccc(NC(=O)COC(=O)c2ccc3c(=O)n4c(nc3c2)CCC4)c1` was 0.33%.
